Results filed as inconclusive are left out. The source made the active and inactive calls. The call rests on the fitted dose curve; in most records, active means well fitted inhibition curve with a large enough effect; inconclusive means small, poorly fitted or top-dose-only effect; inactive means no such curve, though single readings can be large or run the other way.

Outcome data for twelve compounds are collected here from PubChem BioAssay (NCATS).

The assay in a line: Counterscreen qHTS for small molecule stabilizers of the endoplasmic reticulum resident proteome: GLuc-NoTag assay (AID 1508627). The note with it: Gaussia luciferase NoTag secretion counterscreen, luminescence, thapsigargin 100 nM for final 4 h; series mostly up to 76.4 µM. An excerpt: Assay Provider: Brandon K. Harvey Ph.D.
National Institute on Drug Abuse, National Institutes of Health, Baltimore, MD
Endoplasmic reticulum (ER) dysregulation is associated with human pathologies including neurodegenerative, cardiovascular, muscular, and diabetic conditions. Maintenance of ER calcium is critical for functions of the ER and its depletion can lead to loss of ER resident proteins, in a process termed exodosis. Therapeutic compounds capable of attenuating the redistribution of ER proteins under pathological conditions may slow or stop disease progression. To identify such compounds, we performed a quantitative high-throughput screen (qHTS) using the SERCaMP assay, which monitors secretion of ER resident proteins triggered by calcium depletion.
SERCaMP was initially developed as a reporter of ER calcium homeostasis using a Gaussia luciferase with a modified signal peptide and carboxy-terminus (GLuc-SERCaMP), modifications that confer secretion of the reporter in response to ER calcium depletion (Henderson et al., 2014). The assay was used to screen 9,501 compounds, including a collection of drugs approved by the FDA (US), EMA (EU), NHI (Japan), and HC (Canada) regulatory agencies (Huang et al., 2011). Since the SERCaMP reporter reflects the exodosis phenomenon (Trychta et al., 2018a), compounds identified in the screen have the potential to prevent exodosis by different mechanisms such as stabilizing ER calcium or augmenting ERS retrieval.
1. Henderson, M.J., Wires, E.S., Trychta, K.A., Richie, C.T., and Harvey, B.K. (2014). SERCaMP: a carboxy-terminal protein modification that enables monitoring of ER calcium homeostasis. Mol Biol Cell 25, 2828-2839.
2. Huang, R., Southall, N., Wang, Y., Yasgar, A., Shinn, P., Jadhav, A., Nguyen, D.T., and Austin, C.P. (2011). The NCGC pharmaceutical collection: a comprehensive resource of clinically approved drugs enabling repurposing and chemical genomics. Sci Transl Med 3, 80ps16.
3. Trychta, K.A., Back, S., Henderson, M.J., and Harvey, B.K. (2018a). KDEL Receptors Are Differentially Regulated to Maintain the ER Proteome under Calcium Deficiency. Cell Rep 25, 1829-1840 e1826.
SEQUENCE No. (1, 2, 3, etc.); […] (e.g., Cells, Incubation, Reagent, etc.); VALUE and DESCRIPTION.
1; Reagent; 5 uL; 1000 SH-SY5Y cells per wells
3; Compound; 23 nL; Control inhibitor / compound library
5; Reagent; 100 nM; Thapsigargin
7; Reagent; 1 uL; 0.5x coelenterazine
8; Detection; Luminescence; ViewLux imaging system
NOTES (numbers refer to sequence above)
1; SH-SY5Y human neuroblastoma cells stably expressing the constitutively secreted GLuc (SH-SY5Y-GLuc-NoTag) cells were seeded in 1,536 well white tissue culture treated plates (Corning, Cat# 7464) in DMEM-high glucose-sodium pyruvate (ThermoFisher Scientific, Cat #10569) supplemented with 10% bovine growth serum (Hyclone), 10 U/ml penicillin (Gibco), 10 ug/ml streptomycin (Gibco), and 20 mM HEPES.
2; Assay plates were incubated for 5 hour at 37C in a humidified incubator containing 5% CO2.
4; Cells were then incubated for 19 hours at 37C, 5% CO2.
5; Thapsigargin was added at 100 nM to deplete ER calcium stores.
6; Cells were incubated for 4 hour (37 °C, 5% CO2)
7; Gaussia luciferase in the medium was measured by adding 1 ul of 0.5x coelenterazine (final concentration 0.07x) prepared in Gaussia Luciferase Glow Assay Buffer (Pierce), without addition of the Cell Lysis Buffer Reagent.
8; Luminescence was measured using a ViewLux CCD imaging system (Perkin Elmer) equipped with clear filters. […] The same controls were also used for the calculation of the Z' factor, a measure of assay quality control, as previously described (Zhang et al., 1999). For the initial validation of activity in the SERCaMP assays, hits from the primary screen were assayed again at 11-concentrations (1.3 nM - 76.6 uM). SH-SY5Y-GLuc-SERCaMP cells were assayed for ER Ca2+ depletion as outlined above.
1. Zhang, J.H., Chung, T.D., and Oldenburg, K.R. (1999). […]
Background: A counterscreen serves to expose hits that act by an unwanted route or on another target.
`Oc1ccc(O)cc1`: the call was inactive. With `CCN1CCN(c2cc3c(cc2F)c(=O)c(C(=O)O)cn3C2CC2)CC1` the entry was “inactive”; with `CN1C2CCC1CC(OC(=O)c1c[nH]c3ccccc13)C2` (configuration not stated), “inactive”. Regarding `CC(=O)c1ccc2c(c1)N(CCCN1CCC(CCO)CC1)c1ccccc1S2`, the outcome was inactive. With `CCCOC(C(=O)OC1CCN(C)CC1)(c1ccccc1)c1ccccc1` the entry was “inactive”; with `CN1[C@@H]2CC[C@H]1CC(OC(=O)c1c[nH]c3ccccc13)C2` (some centres not stated), “inactive”; with `CCCCCCCCCCCCCCCCCC(=O)OCC(O)CO` (configuration not stated), “inactive”. As for `O=C(Nc1ccc(Oc2ccc(Cl)cc2)c(Cl)c1)c1cc(I)cc(I)c1O`, the entry is “inactive”; as for `CN1CCN(C(c2ccccc2)c2ccccc2)CC1`, “inactive”. With `CN(C)C(=S)SC(=S)N(C)C` the entry was “inactive”; with `CC(C)N=C(N)/N=C(\N)Nc1ccc(Cl)cc1`, “inactive”; with `Nc1nc2ncc(CNc3ccc(C(=O)N[C@@H](CCC(=O)O)C(=O)O)cc3)nc2c(=O)[nH]1`, “inactive”.
